Data from PubChem BioAssay (NCATS).
Results filed as inconclusive are left out. Entries that show only a call come without a potency. Unmarked numbers belong to inactive results. Active and inactive are the calls of the source. Calls follow the shape of the dose curve; as a rule, active = well fitted curve in the direction sought with a large enough effect; inconclusive = small, poorly fitted or top-dose-only effect, or another doubt; inactive = no such curve, though single readings can be large; an effect the other way counts as inactive or inconclusive.

Tests used:
[1] = molecular target: Rap guanine nucleotide exchange factor 3 (Homo sapiens) (UniProt O95398); experiment: Confirmatory qHTS for antagonist of cAMP-regulated guanine nucleotide exchange factor 3 (EPAC1) (AID 1645880); also: nearly all actives have a fitted effect of over 55% in size; also: potency is read from the fitted curve at half-maximal effect
Chain of Rap guanine nucleotide exchange factor 3 (Homo sapiens) (O95398 whole entry, looked up): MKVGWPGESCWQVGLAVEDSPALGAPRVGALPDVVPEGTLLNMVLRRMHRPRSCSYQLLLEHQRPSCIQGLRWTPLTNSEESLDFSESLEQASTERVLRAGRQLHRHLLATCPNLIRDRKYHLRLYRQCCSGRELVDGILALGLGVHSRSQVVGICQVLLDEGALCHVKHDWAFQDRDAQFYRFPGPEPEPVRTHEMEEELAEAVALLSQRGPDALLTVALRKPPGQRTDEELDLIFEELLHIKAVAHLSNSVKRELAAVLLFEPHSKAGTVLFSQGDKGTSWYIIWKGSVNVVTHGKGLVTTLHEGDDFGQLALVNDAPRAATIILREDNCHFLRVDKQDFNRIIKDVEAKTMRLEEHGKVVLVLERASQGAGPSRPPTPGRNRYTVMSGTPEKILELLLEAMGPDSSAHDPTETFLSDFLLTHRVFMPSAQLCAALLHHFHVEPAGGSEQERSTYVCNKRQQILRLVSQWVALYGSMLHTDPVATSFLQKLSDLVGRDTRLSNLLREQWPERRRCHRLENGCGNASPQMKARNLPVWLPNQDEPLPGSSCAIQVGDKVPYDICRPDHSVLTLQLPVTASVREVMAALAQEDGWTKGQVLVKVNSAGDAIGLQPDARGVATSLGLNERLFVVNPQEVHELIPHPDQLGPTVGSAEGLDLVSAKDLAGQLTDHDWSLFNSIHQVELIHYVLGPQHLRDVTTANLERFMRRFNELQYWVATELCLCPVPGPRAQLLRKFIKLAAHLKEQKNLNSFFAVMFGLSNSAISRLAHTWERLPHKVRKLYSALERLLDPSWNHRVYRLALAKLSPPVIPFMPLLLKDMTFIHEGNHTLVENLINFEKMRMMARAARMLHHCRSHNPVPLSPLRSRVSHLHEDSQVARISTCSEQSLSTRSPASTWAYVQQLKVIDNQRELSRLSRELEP
In short: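 Nucleotide exchange uses 100 nM EPAC1, 250 nM RAP1B-BODIPY-GDP and 50 uM GDP, with compounds in a concentration-titration series. After 5 min at room temperature, fluorescence (480 nm ex/540 nm em) is read every 5 min for 30 min. Data are normalized to control ATA and DMSO.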

[2] = molecular target: Rap guanine nucleotide exchange factor 3 (Homo sapiens) (UniProt O95398); experiment: Confirmatory qHTS for agonist of cAMP-regulated guanine nucleotide exchange factor 3 (EPAC1) (AID 1645881);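 also: EPAC1 catalysed release of BODIPY-GDP from Rap1B seen as fluorescence loss; nearly all actives have a fitted effect of over 75% in size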
[3] = molecular target: Rap guanine nucleotide exchange factor 4 (Homo sapiens) (UniProt Q8WZA2); experiment: Confirmatory qHTS for agonist of cAMP-regulated guanine nucleotide exchange factor 4 (EPAC2) (AID 1645884);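 also: nucleotide exchange releases bodipy-GDP from Rap1 and this lowers its fluorescence; nearly all actives have a fitted effect of over 65% in size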
Chain of Rap guanine nucleotide exchange factor 4 (Homo sapiens) (Q8WZA2 whole entry, looked up): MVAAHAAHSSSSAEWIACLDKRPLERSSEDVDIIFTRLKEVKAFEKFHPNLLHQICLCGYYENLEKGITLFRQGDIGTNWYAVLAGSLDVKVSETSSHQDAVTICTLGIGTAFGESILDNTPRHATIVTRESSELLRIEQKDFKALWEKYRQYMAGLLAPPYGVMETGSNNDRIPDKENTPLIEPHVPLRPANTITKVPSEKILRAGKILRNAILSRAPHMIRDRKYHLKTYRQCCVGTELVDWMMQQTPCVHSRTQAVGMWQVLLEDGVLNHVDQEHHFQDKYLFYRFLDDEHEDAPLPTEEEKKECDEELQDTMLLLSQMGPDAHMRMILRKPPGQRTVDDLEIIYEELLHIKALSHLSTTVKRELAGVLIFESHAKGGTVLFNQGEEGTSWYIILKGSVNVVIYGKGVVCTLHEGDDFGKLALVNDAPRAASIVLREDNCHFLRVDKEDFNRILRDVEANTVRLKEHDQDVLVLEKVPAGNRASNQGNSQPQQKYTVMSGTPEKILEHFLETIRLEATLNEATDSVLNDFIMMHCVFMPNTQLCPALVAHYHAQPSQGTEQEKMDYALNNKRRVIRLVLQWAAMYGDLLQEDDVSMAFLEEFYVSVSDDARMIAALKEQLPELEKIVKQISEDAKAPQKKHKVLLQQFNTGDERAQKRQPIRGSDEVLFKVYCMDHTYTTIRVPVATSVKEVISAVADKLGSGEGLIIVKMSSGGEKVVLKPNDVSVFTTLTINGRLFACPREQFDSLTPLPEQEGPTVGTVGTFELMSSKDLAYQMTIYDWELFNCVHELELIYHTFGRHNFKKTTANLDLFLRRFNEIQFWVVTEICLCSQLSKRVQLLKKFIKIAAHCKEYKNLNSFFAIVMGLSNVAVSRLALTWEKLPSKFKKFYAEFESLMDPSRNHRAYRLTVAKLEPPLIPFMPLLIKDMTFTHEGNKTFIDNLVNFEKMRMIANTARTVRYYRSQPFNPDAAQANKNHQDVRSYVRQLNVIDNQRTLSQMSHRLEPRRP

[4] = molecular target: Rap guanine nucleotide exchange factor 4 (Homo sapiens) (UniProt Q8WZA2); experiment: Confirmatory qHTS for antagonist of cAMP-regulated guanine nucleotide exchange factor 4 (EPAC2) (AID 1645885); also: nearly all actives have a fitted effect of over 25% in size; also: potency is read from the fitted curve at half-maximal effect
[5] = molecular target: Rap guanine nucleotide exchange factor 3 (Homo sapiens) (UniProt O95398); experiment: Counterscreen qHTS for antagonist of cAMP-regulated guanine nucleotide exchange factor 3 (EPAC1) (AID 1645888);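 also: fluorescence loss as bound BODIPY-GDP is released from Rap1B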
In short: (§1)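 Rap1B-BODIPY-GDP 250 nM + GDP 50 uM; cpds 7-pt, final 9.74 nM–152 uM (activator mode) or from 7.32 nM upwards (inhibitor mode); RT; FI 480/540 nm at 5 and 30 min, then ± cAMP, reread.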

[6] = molecular target: Rap guanine nucleotide exchange factor 3 (Homo sapiens) (UniProt O95398); experiment: Counterscreen qHTS for agonist of cAMP-regulated guanine nucleotide exchange factor 3 (EPAC1) (AID 1645889); also: nearly all actives have a fitted effect of over 40% in size; also: potency is read from the fitted curve at half-maximal effect
In short: as §1

SMILES | Potency [1] | Potency [2] | activation [3] | Potency [4] | activity change, negative = inhibition [5] | activation [6] | Potency [3] | Potency [5] | Potency [6]
Cc1ccc(S(=O)(=O)N2CCN(C(=O)CC(C)n3nc(C)c(Cl)c3C)CC2)cc1 (stereo not given) | inactive | inactive | 1.58% [at 17.1 µM, percent relative to cAMP agonist control] | inactive | 13.5% [at 30.8 µM] | 6.22% [at 30.8 µM] | – | – | –
Cc1ccc(OCCC(=O)OCC(=O)NNC(=O)c2ccccc2)cc1 | inactive | inactive | 0.0575% [at 17.1 µM, percent relative to cAMP agonist control] | inactive | -6.38% [at 30.8 µM] | 0.419% [at 30.8 µM] | – | – | –
COc1ccccc1Oc1ccnc2cc(Cl)ccc12 | inactive | inactive | 3.38% [at 17.1 µM, percent relative to cAMP agonist control] | inactive | 3.13% [at 30.8 µM] | 5.9% [at 30.8 µM] | – | – | –
CC(C)(C)C(=O)NCc1ccc(C(=O)CN2C(=O)NC3(CCCC3)C2=O)s1 | inactive | inactive | – | inactive | – | – | inactive | inactive | inactive
O=C(c1ccc(Br)o1)N1CCN(c2ccc3nnc(-c4ccc(F)cc4)n3n2)CC1 | inactive | inactive | -1.27% [at 17.1 µM, percent relative to cAMP agonist control] | inactive | -4.8% [at 30.8 µM] | 25.2% [at 30.8 µM] | – | – | –
COc1ccc(C(CC(=O)N2CCOCC2)c2c(OC)cc(OC)c3c(-c4ccccc4)cc(=O)oc23)cc1 (stereo not given) | 37.9 µM (active) | inactive | – | inactive | – | – | inactive | inactive | inactive
Cc1nn(CCc2nc(-c3ccco3)cs2)c2[nH]c(=O)cc(C(F)(F)F)c12 | inactive | inactive | – | inactive | – | – | inactive | inactive | inactive
Cc1ccc(C(=O)Nc2sc(C)c(C)c2C(=O)c2ccccc2)cc1 | inactive | inactive | 4.34% [at 17.1 µM, percent relative to cAMP agonist control] | inactive | -1.59% [at 30.8 µM] | -4.34% [at 30.8 µM] | – | – | –
O=c1c2ccccc2[nH]c(=S)n1-c1cccc(S(=O)(=O)N2CCCC2)c1 | inactive | inactive | – | inactive | – | – | inactive | inactive | inactive
COc1nc(C)cc(C)c1S(=O)(=O)c1ccccc1C | inactive | inactive | – | inactive | – | – | inactive | inactive | inactive
O=C(C[n+]1cc(Br)cc2ccccc21)c1ccc(F)cc1 | inactive | inactive | 1.58% [at 17.1 µM, percent relative to cAMP agonist control] | inactive | 9.18% [at 30.8 µM] | 21% [at 30.8 µM] | – | – | –
O=C(Cn1cnc2scc(-c3cccc([N+](=O)[O-])c3)c2c1=O)NCc1ccco1 | 37.9 µM (active) | inactive | – | inactive | – | – | inactive | inactive | inactive
CCc1ccc(S(=O)(=O)Nc2cc3c(cc2C)n(C)c(=O)n3C)cc1 | inactive | inactive | 6.63% [at 17.1 µM, percent relative to cAMP agonist control] | inactive | -10.1% [at 30.8 µM] | 18.2% [at 30.8 µM] | – | – | –
Nc1nnc(-c2cccc(F)c2)s1 | inactive | inactive | – | inactive | – | – | inactive | inactive | inactive
Cc1nc(SC(C)C(=O)NCC2CCCO2)c2cc(-c3ccccc3)sc2n1 (stereo not given) | inactive | inactive | – | inactive | – | – | inactive | inactive | inactive
O=C(NCCS(=O)(=O)N1CCN(c2cccc(Cl)c2)CC1)c1ccc2c(c1)OCO2 | inactive | inactive | – | inactive | – | – | inactive | inactive | inactive
CCCCC1=CC2=CC(=O)C(C)(OC(=O)C3CCCC3)C(=O)C2=CO1 (stereo not given) | 39.8 µM (active) | inactive | 1.4% [at 17.1 µM, percent relative to cAMP agonist control] | inactive | -20.6% [at 30.8 µM] | 18% [at 30.8 µM] | – | – | –
Cc1ccc(CN(C(=O)COc2cccc(Cl)c2)c2ccccn2)o1 | inactive | inactive | – | inactive | – | – | inactive | inactive | inactive
COc1cccc(/C=C2\SC(=S)N(C(Cc3ccccc3)C(=O)O)C2=O)c1 (stereo not given) | 47.8 µM (active) | inactive | – | inactive | – | – | inactive | inactive | inactive
Cc1ccc(-c2csc(N=C(N)N)n2)cc1 | inactive | inactive | 2.77% [at 17.1 µM, percent relative to cAMP agonist control] | inactive | -10% [at 30.8 µM] | 9.63% [at 30.8 µM] | – | – | –

SMILES | Potency [1] | Potency [2] | activation [3] | Potency [4] | activity change, negative = inhibition [5] | activation [6] | Potency [3] | Potency [5] | Potency [6]
CCOC(=O)c1c(CC(C)C)csc1N | inactive | inactive | – | inactive | – | – | inactive | inactive | inactive
Cc1ccc2nc(NC(=O)CSc3ncnc4c3oc3ccccc34)sc2c1 | inactive | inactive | – | inactive | – | – | inactive | inactive | inactive
CCn1c2ccccc2c2nnc(SCC(=O)N(C)C3CCS(=O)(=O)C3)nc21 (stereo not given) | inactive | inactive | 3.11% [at 17.1 µM, percent relative to cAMP agonist control] | inactive | 5.48% [at 30.8 µM] | 4.22% [at 30.8 µM] | – | – | –
C[C@@H](c1ccccc1)N1Cc2ccccc2Oc2cc(Br)ccc2S1(=O)=O | inactive | inactive | – | 2.69 µM (active) | – | – | inactive | inactive | inactive
O=C(O)C(c1ccccc1)N1C(=O)/C(=C\c2ccc(-c3ccccc3Cl)o2)SC1=S (stereo not given) | inactive | inactive | – | inactive | – | – | inactive | inactive | inactive
O=C(Nc1ccncc1)c1ccc2ncsc2c1 | inactive | inactive | – | inactive | – | – | inactive | inactive | inactive
Cc1cc(S(=O)(=O)Nc2ccccc2C)ccc1F | inactive | inactive | – | 13.5 µM (active) | – | – | inactive | inactive | inactive
COc1ccc(/C=C/C(=O)c2ccncc2)c2ccccc12 | inactive | inactive | -6.66% [at 17.1 µM, percent relative to cAMP agonist control] | inactive | -0.831% [at 30.8 µM] | 15.3% [at 30.8 µM] | – | – | –
O=C(O)c1ccc(N/N=C/c2ccc3c(c2)OCO3)cc1 | inactive | inactive | – | 33.8 µM (active) | – | – | inactive | inactive | inactive
CN(C)c1ccc(/C=C/c2nc3ccccc3c(=O)n2-c2ccc(C(=O)O)cc2)cc1 | 75.7 µM (active) | inactive | – | 67.5 µM (active) | – | – | inactive | inactive | 39.8 µM (active)
O=C(O)CN1C(=O)/C(=C\c2ccccc2OCc2ccc(Cl)cc2Cl)SC1=S | 44.7 µM (active) | inactive | -0.613% [at 17.1 µM, percent relative to cAMP agonist control] | inactive | -18.8% [at 30.8 µM] | 3.68% [at 30.8 µM] | – | – | –
CCc1cccc(C)c1NC(=O)c1cc2ccccc2o1 | inactive | inactive | – | inactive | – | – | inactive | inactive | inactive
O=C(COc1ccccc1Br)NCCC1=CCCCC1 | inactive | inactive | 11.2% [at 17.1 µM, percent relative to cAMP agonist control] | inactive | -17.9% [at 30.8 µM] | 20.5% [at 30.8 µM] | – | – | –
CCOC(=O)N1CCN(S(=O)(=O)c2cc(-c3nn4c(C)nnc4c4ccccc34)ccc2C)CC1 | inactive | inactive | – | inactive | – | – | inactive | inactive | inactive
CC(C)(C(=O)N1CCC1(C)C(=O)NS(=O)(=O)c1ccccc1Cl)c1ccccc1 (stereo not given) | inactive | inactive | 3.96% [at 17.1 µM, percent relative to cAMP agonist control] | inactive | 0.723% [at 30.8 µM] | 1.99% [at 30.8 µM] | – | – | –
COc1ccc(CNc2cccnc2)c(OC)c1OC | inactive | inactive | -6.76% [at 17.1 µM, percent relative to cAMP agonist control] | inactive | -16% [at 30.8 µM] | 15.5% [at 30.8 µM] | – | – | –
C=CCc1ccccc1Oc1cc(OC)nc(N)n1 | inactive | inactive | -1.65% [at 17.1 µM, percent relative to cAMP agonist control] | inactive | -22.4% [at 30.8 µM] | -1.76% [at 30.8 µM] | – | – | –
CCN(CC)S(=O)(=O)c1cc(NC(=O)Cn2ncc(Cl)c(Cl)c2=O)ccc1C | 39.8 µM (active) | inactive | -11.9% [at 17.1 µM, percent relative to cAMP agonist control] | inactive | -2.1% [at 30.8 µM] | 5.37% [at 30.8 µM] | – | – | –
C=CCN(CC=C)Cc1cc(=O)oc2cc(OC)ccc12 | inactive | inactive | 5.94% [at 17.1 µM, percent relative to cAMP agonist control] | inactive | -16% [at 30.8 µM] | -2.24% [at 30.8 µM] | – | – | –
O=c1oc2ccccc2nc1/C=C(O)/C=C\c1ccccc1 | inactive | inactive | 2.36% [at 17.1 µM, percent relative to cAMP agonist control] | inactive | -9.13% [at 30.8 µM] | -0.436% [at 30.8 µM] | – | – | –
